Test results reported in PubChem BioAssay (NCI).
About 83,000 compounds went through this panel and 20% of them were active in at least one assay; those are over-represented in the sample as a whole.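 Method: cells in 96-well plates; compound added at one concentration; 48 h incubation; percent growth measured; values under 10 scored active.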 A number with no mark means an inactive call. Active and inactive are the calls of the source.

Legend:
Test in all cases: NCI-60 one-dose screen, 48 h (100 = growth as untreated, 0 = no growth, -100 = all killed)
Conditions in all cases: 10 µM unless noted
[1] = tested on: SR leukemia
[2] = tested on: RPMI-8226 leukemia
[3] = tested on: OVCAR-8 ovarian
[4] = tested on: OVCAR-5 ovarian
[5] = tested on: OVCAR-4 ovarian
[6] = tested on: SK-OV-3 ovarian
[7] = tested on: IGROV1 ovarian
[8] = tested on: HS 578T breast
[9] = tested on: NCI/ADR-RES ovarian

SMILES | growth [1] | growth [2] | growth [3] | growth [4] | growth [5] | growth [6] | growth [7] | growth [8] | growth [9]
COc1ccc(C(=O)CSc2nc3c(c(Nc4ccc(S(N)(=O)=O)cc4)n2)CCCC3)cc1 | 69.6% | 83.6% | 92.3% | 123% | 87.8% | 120% | 112% | 110% | 103%
COc1ccc(-n2c(SCc3n[nH]c(=S)o3)nc3ccc(Cl)cc3c2=O)cc1 | 103% | 101% | 101% | 89.7% | 99.3% | 97.7% | 95.8% | 93.9% | 99.4%
COc1ccc([C@H]2[C@H](O)C(=O)N2c2cc(OC)c(OC)c(OC)c2)cc1F | 9.35% (active) | 26.9% | -15% (active) | 27.7% | 67.7% | 30.1% | 19.2% | 3.89% (active) | 8.51% (active)
COc1ccc(C(=O)Nc2ncc(Cc3ccccc3Cl)s2)cc1 | 16.4% | 22.2% | 12.3% | 36.5% | 62.1% | 29% | 28.2% | 8.76% (active) | 5.87% (active)
CC(=O)N1N=C(c2cccc(-n3cccc3)c2)CC1c1cccc(F)c1 (stereo not given) | 96.2% | 93.7% | 98.2% | 95.8% | 101% | 97.3% | 96.9% | 91% | 95.9%
C#Cc1nc(C(=O)NCCC(=O)Nc2ccc(NC(=O)c3ccc(/C=C/C(=O)c4nccn4C)cc3)cc2)cs1 | 0.901% (active) | -33% (active) | 22.3% | 50.9% | 61.8% | 86.3% | -25.5% (active) | 86.7% | 49.2%
CC1(COc2ccc3ncc(C#Cc4cncc(C(=O)Nc5cccc(C(F)(F)F)c5)c4)n3n2)COC1 | 56.5% | 92.7% | 81.4% | 81.7% | 82.1% | 96.9% | 62% | 53.6% | 80.3%
Cc1cccc(/C=C/C(=O)Nc2ncc(Cc3cccc(C)c3)s2)c1 | 6.46% (active) | 19.1% | 24.3% | 40.6% | 45.6% | 30% | 32.5% | 14.2% | 18.3%
CCC(NC(c1cc2cccc3ccc4cccc1c4c32)c1nnnn1C(C)(C)C)C1CCCCC1 (stereo not given) | 40.9% | 28.1% | 73.2% | 84.6% | 46.5% | 70.8% | 65.2% | 84.5% | 74.4%
Nc1nc(-c2cccc([N+](=O)[O-])c2)c(N=Nc2ccc(Br)cc2)s1 | 50.7% | 15% | -28.7% (active) | -12.1% (active) | -33.2% (active) | -83.7% (active) | -13.3% (active) | 0.349% (active) | -21.7% (active)
CCOC(=O)c1c(Nc2ccccc2)nn2c(-c3ccc(Cl)cc3)ccnc12 | 72.7% | 91.7% | 80.6% | 87.2% | 66.5% | 75.4% | 80.5% | 72.6% | 63.6%
N#Cc1c(Nc2ccccc2)nn2c(-c3ccc([N+](=O)[O-])cc3)ccnc12 | 103% | 94.1% | 99.9% | 99.6% | 108% | 111% | 100% | 102% | 101%
Nc1nc(-c2cccc([N+](=O)[O-])c2)c(N=Nc2cccc([N+](=O)[O-])c2)s1 | 67.5% | 34.3% | 19.9% | 53.4% | -15.2% (active) | -78% (active) | 27.6% | 37.6% | 18.6%
O=C(NNc1nc2cc(F)c(F)cc2n2c(CN3CC4CNCC4C3)ccc12)c1cnccn1 (stereo not given) | 12% | 20.4% | 13.8% | 42.7% | 22.8% | 13.3% | 14.5% | 72.7% | 56.7%
Cc1ccc(S(=O)(=O)NCCNc2nc(Nc3ccc(N4CCN(C)CC4)cc3)nc3ccsc23)cc1 | 18.1% | 84.2% | 104% | 113% | 95.1% | 129% | 108% | 89% | 100%
O=C(Nc1ccc2c(ccn2Cc2ccccn2)c1)c1cnccn1 | 92.7% | 93.7% | 105% | 96.8% | 76% | 109% | 79.7% | 104% | 107%
COC(=O)c1[nH]nc2c1C1(C(=O)N(C)c3ccccc31)C(C#N)=C(N)O2 (stereo not given) | 113% | 104% | 102% | 103% | 97.7% | 98.3% | 105% | 99.7% | 99.7%
NS(=O)(=O)c1ccc(Nc2nc(N/N=C/c3c[nH]c4ccccc34)nc(Nc3ccccc3)n2)cc1 | 12.1% | -5.69% (active) | 37.8% | 87.8% | 59.7% | 90.8% | 33.9% | 42.2% | 93.5%
c1n[nH]cc1-c1nc2ccc3[nH]ncc3c2c2c1CCCC2 | -9.78% (active) | 41.5% | 23.5% | 43.9% | 54.1% | -19.6% (active) | 20.8% | -4.89% (active) | 51.1%
COc1ccc(-n2c(SCc3nnc(NC(=O)c4ccc(Br)cc4)s3)nc3cc(OC)c(OC)cc3c2=O)cc1 | 101% | 104% | 94.9% | 95.5% | 93.8% | 108% | 102% | 99% | 78.8%
CC1=N[C@@H]2CN(C(=O)OC(C)(C)C)C[C@@H]2n2c1cc1ccccc1c2=O | 99.9% | 101% | 101% | 107% | 107% | 92.5% | 107% | 101% | 100%
NS(=O)(=O)c1ccc(Nc2cc(-c3ccccc3)nc(SCC(=O)c3ccccc3)n2)cc1 | 101% | 93.7% | 99.3% | 104% | 102% | 110% | 97.4% | 107% | 101%
CN1CCN(Cc2ccc(NC(=O)c3cncc(C#Cc4cnn5cccnc45)c3)cc2C(F)(F)F)CC1 | -16.3% (active) | 6.03% (active) | 13.5% | 26% | 27.9% | 28.3% | 5.44% (active) | 27.2% | 26.5%
Cc1cc(C)c(N2C(=O)CC(Nc3ccc(Cl)cc3Cl)C2=O)c(C)c1 (stereo not given) | 97.5% | 99.9% | 101% | 100% | 102% | 108% | 104% | 95.8% | 107%
CN1CCN(c2ccc(/C=N/Nc3nc4ccccc4c(=O)n3-c3ccccc3)cc2)CC1 | 93.4% | 101% | 102% | 107% | 97.2% | 109% | 104% | – | 101%
CS(=O)(=O)c1ccc(-c2nn(-c3ccccc3)cc2/C=N/NC(=O)c2nc(N)n[nH]2)cc1 | 69.7% | 83.3% | 101% | 94.8% | 103% | 112% | 90.8% | 111% | 98.9%
CC[C@@H](CO)Nc1ccc2ncc(C#Cc3cncc(C(=O)Nc4ccc(CN5CCN(C)CC5)c(C(F)(F)F)c4)c3)n2n1 | -24.4% (active) | -34.5% (active) | -57.6% (active) | -14% (active) | -44.1% (active) | -40% (active) | -25.4% (active) | -41.5% (active) | 55.1%
C=CCn1c(SCC(=O)Nc2ccc(C(=O)/C=C/c3ccc(Br)cc3)cc2)nnc1-c1c[nH]c2ccccc12 | 70.3% | 3.64% (active) | 81.2% | 99.4% | 74.7% | 91.8% | 76.4% | 89.9% | 101%
O=C(CCC(=O)N1CCOCC1)OCCCCCCSc1ccc([N+](=O)[O-])c2nonc12 | -2.69% (active) | -21.1% (active) | -6.75% (active) | -20.1% (active) | -83.7% (active) | 39.8% | -88.7% (active) | -8.04% (active) | 2.86% (active)
